From the supplement of paper PMC6555819

Experiments:
Test in all cases: PBM binding z-score (relative to random genomic background probes); higher = stronger binding; sequences stand for … in GC…GCGATTGACAGCGTAGAATGAAGG
[1] = system: RARb homodimer (NR concentration 270 nM)
Summary of the method: (§1)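 Custom Agilent 4×180K protein-binding microarrays carried double-stranded probes. Their 34-nt variable regions held direct-repeat seeds, single-nucleotide variants, half-site ablations and random human genomic background sequences. Arrays were incubated 1 h with ligand-free nuclear receptor dimers in PBS pH 7.4, 2% milk, 0.02% Triton X-100, 1 mM DTT, 0.2 mg/mL BSA and 0.4 mg/ml salmon testes DNA. Antibodies against each partner (one per run) detected binding, and scanned fluorescence was regression-normalized. Binding z-scores use random background probes as reference.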

[2] = system: RARg:RXRa (NR concentration 270 nM, RXRa partner concentration 90 nM)
Summary of the method: as §1

[3] = system: RARg homodimer (NR concentration 270 nM)
Summary of the method: as §1

[4] = system: RXRa DBDmut IVT, anti-RXR (DBD mutation: RXRa K156A/R161A, NR concentration 90 nM)
Summary of the method: as §1

[5] = system: RXRa homodimer (NR concentration 180 nM)
Summary of the method: as §1

[6] = system: THRa:RXRa (NR concentration 90 nM, RXRa partner concentration 90 nM)
Summary of the method: as §1

[7] = system: THRa homodimer (NR concentration 90 nM)
Summary of the method: as §1

[8] = system: VDR homodimer (NR concentration 270 nM)
Summary of the method: as §1

| Sequence | PBM binding z-score [1] | PBM binding z-score [2] | PBM binding z-score [3] | PBM binding z-score [4] | PBM binding z-score [5] | PBM binding z-score [6] | PBM binding z-score [7] | PBM binding z-score [8] |
| --- | --- | --- | --- | --- | --- | --- | --- | --- |
| ATCCCTAGGTAAAGTTCAGTGAAAGATCGATAGA | 2.36 | 1.81 | 1.95 | 1.28 | 1.16 | 1.07 | 0.22 | 2.35 |
| GCGACTGGGGCCTCAGCAGGTTACCATAACTTAA | 0.199 | -0.489 | -0.568 | -0.479 | -0.182 | 1.19 | -0.118 | -0.622 |
| CCTCGGAGGACAACAGGAGGTCAGAGCAGCCAGA | 3.68 | 3.56 | 3.45 | -0.0172 | 2.05 | 2.86 | 1.04 | 1.14 |
| CCTAGCAGGCCAGGATCACTCAAGCATTTCGCTT | -0.596 | -0.33 | -0.385 | -0.0229 | -0.232 | -0.455 | -0.257 | -0.251 |
| CCTCGGAGGACGGAAGGTCAGAGCTGTCCGCTTT | 2.97 | 2.49 | 2.14 | -0.0504 | 1.69 | 1.94 | -0.304 | -0.0606 |
| GATACAGGGTCAAGGCCGGAGTACGCGTATTGAT | 3.43 | 5.35 | 5.4 | 2.23 | 5.79 | 3.46 | 1.03 | 1.78 |
| TCTAGTTTGTCAAAGGTCACACACTCGAAATGCG | 4.86 | 6.06 | 5.71 | 2.14 | 6.98 | 4.07 | 1.98 | 2.58 |
| ATCGAAAGGTCGCGGTGAGTATAGAGAAAGGGAA | 3.05 | 5 | 4.48 | 1.33 | 5.39 | 2.84 | 0.211 | 1.06 |
| CGTCCAAGGTCAATGCTAGGTCAGTGTAAGCATT | 5.02 | 7.55 | 7 | 3.74 | 5.35 | 4.48 | 2.75 | 3.52 |
| CGAACTAGGTCAATGACAGTGAATCTCCGCACGC | 2.77 | 3.48 | 4.07 | 1.91 | 2.36 | 2.2 | 0.673 | 0.425 |
| ATCTCTAGGTAAGACTCAGGTCAGTGAAGAACGC | 2.52 | 1.49 | 1.35 | 0.359 | 0.773 | 2.67 | 2.37 | 0.803 |
| AGAATGAGGTTAATAAGATCAGGGAATTGCGGTC | 0.992 | 1.32 | 1.09 | 1.16 | 1.82 | 2.04 | 0.762 | 0.247 |
| TAGCCTTGGTCAGATCGGGCCAGTATACGCTATA | -0.204 | -0.284 | 0.118 | -1.12 | -0.507 | 1.29 | -0.783 | -0.709 |
| AGTCACAGTTCATCTAGGTAACGTAAGATATGCT | 1.67 | 2.47 | 2.66 | 3.33 | 2.05 | 2.13 | 0.362 | 3.1 |
| CCTAGTTGGTCAAGGTCACACAAGCTATAGGTAC | 4.53 | 4.81 | 4.89 | 2.26 | 4.88 | 4.19 | 3.83 | 3.72 |
| GGAACGAGGGCATTCGAGTTGACAGCATGGCGAT | 0.801 | 1.2 | 1.69 | 3.06 | 0.845 | 3.83 | -0.733 | 2.99 |
| TCATATAGGTACAGGTGAAAGTCGAACGATATGA | 0.469 | 0.866 | 0.834 | 0.797 | 1.07 | 0.566 | -0.52 | 0.343 |
| TCAGTCAGGTGAAGGTAACTCAGGTACGCAGTCG | 0.729 | 0.735 | 0.793 | 0.667 | 0.742 | 2.32 | 1.34 | -0.131 |
